# According to PubChem BioAssay (NCI):
# Several values for one entry are separate records, joined by “and”; a condition that tells them apart may be missing. Identical values can stand only once. About 79,000 compounds went through this panel and 15% of them were active in at least one assay; those are over-represented in the sample as a whole. Activity calls are given as the source filed them. Rule as the data show it: active = growth inhibition above about 70%; inactive = the rest.
# Experiment: NCI Yeast Anticancer Drug Screen. Data for the cln2 rad14 strain (AID 165);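 also: 0% = growth equal to vehicle treated cultures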
# Conditions: S. cerevisiae cln2 rad14 strain, at 50.0 µM, hits give high values
# In short: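 Growth of compound-exposed yeast (cln2 rad14 genotype) measured and expressed as inhibition relative to vehicle.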
row,SMILES,growth inhibition
1,CC(=O)OC1=CC2=CCC3C(CCC4(C)C(C(C)=O)CCC34)C2(C)CC1 (stereo not drawn),39.8% (inactive)
2,CC(=O)OCC(OC(C)=O)C(OC(C)=O)C(OC(C)=O)C(COC(C)=O)OC(C)=O (stereo not drawn),-30.3% (inactive) and -21.9% (inactive) and -0.1% (inactive)
3,CCCC/C=C1/CCC(CN(C)C)C1=O (stereo not drawn),46.2% (inactive)
4,CCN1CCC(O)(/C=C/c2ccccc2C)C(C(=O)/C=C/c2ccccc2C)C1 (stereo not drawn),92.2% (active)
5,Cc1c(Cl)ccc2c(C(O)CNCc3ccccc3)cc(-c3ccc(Cl)cc3)nc12 (stereo not drawn),93.8% (active)
6,COc1ccc(C2CC(c3c(O)ccc4ccccc34)=NN2)cc1OC (stereo not drawn),90.2% (active)
7,O=c1[nH]c2c([N+](=O)[O-])cc(Cl)cc2nc1/C=C(\O)c1ccco1,59% (inactive)
8,NC1c2ccccc2-c2ccc([N+](=O)[O-])cc21 (stereo not drawn),-9.3% (inactive)
9,CN(C(=O)c1ccccc1)C1(COC(=O)c2ccccc2)CCCCC1,21.3% (inactive)
10,CCOC(=O)Nc1cc2c(cc1Br)-c1ccccc1C2O (stereo not drawn),-2.85% (inactive)
11,O=C(/C=C(/Nc1ccccc1)C(=O)c1ccccc1)c1ccccc1,-5.1% (inactive)
12,Nc1ccc2[nH]c3ccccc3c2c1,-38% (inactive)
13,Clc1ccc([I+]c2cccs2)cc1,97.7% (active)
14,CCCCCCC(C)S(=O)(=O)c1ccc(C)cc1 (stereo not drawn),5.1% (inactive)
15,COC(=O)/C(=C/C=C(c1ccccc1)c1ccccc1)N(C(C)=O)C(C)=O,99.4% (active)
16,Oc1ccc(Cc2cccc(Br)c2)c(O)c1,99.2% (active)
17,O=C(NNc1nc(-c2ccccc2)cs1)C(F)(F)F,87% (active)
18,Nc1nc(-c2ccc(Cl)cc2)cs1,97% (active)
19,Cc1cc(C)nc(CCSS(=O)(=O)O)c1,0.65% (inactive)
20,CC1(C)OC2C(COC(c3ccccc3)(c3ccccc3)c3ccccc3)OC(n3cnc4c(N)ncnc43)C2O1 (stereo not drawn),72.5% (active)

row,SMILES,growth inhibition
1,Oc1ccc(N=Nc2ccccc2)c(O)c1.Oc1ccc(N=Nc2ccccc2)c(O)c1.[Cu],97.3% (active)
2,COC(=O)/C=N/O,0.85% (inactive)
3,C=CCCCCO/N=C/c1c2c(O)c3c(O)c(C)c4c(c3c1O)C(=O)C(C)(O/C=C/C(OC)C(C)C(OC(C)=O)C(C)C(O)C(C)C(O)C(C)/C=C/C=C(\C)C(=O)N2)O4 (stereo not drawn),88.3% (active)
4,O=C(N/C(=C\c1ccc2c(c1)OCO2)c1nc2ccccc2s1)c1ccccc1,96.8% (active)
5,C=C1C[C@H](O)[C@H]2C(C[Se]c3ccccc3)C(=O)O[C@@H]2[C@H]2[C@H](C)C(O)C[C@@H]12 (stereo partly drawn),-32.1% (inactive)
6,CC1=C(C(=O)Nc2ccccc2C)C(c2ccccc2F)C(C(=O)Nc2ccccc2C)=C(C)N1,-23.1% (inactive)
7,COC(=O)CCC(NC(=S)N/N=C(\C)c1cnc2ccccc2n1)C(=O)OC (stereo not drawn),11.1% (inactive)
8,CC(=O)Oc1c2c(c(OC(C)=O)c3c1n(C(C)=O)c1ccccc1n3C(C)=O)n(C(C)=O)c1ccccc1n2C(C)=O,62.5% (inactive)
9,OCC(O)C(O)C(O)C(O)C(SCc1ccccc1)SCc1ccccc1 (stereo not drawn),-9.4% (inactive) and -3.35% (inactive) and -11.2% (inactive)
10,CCOc1c(N=Nc2ccc(Cl)cc2)c(-c2ccccc2)nn1C(N)=S,93.3% (active)
11,CC(=O)N(C1=CC(=O)c2ccccc2C1=O)c1ccc(Cl)cc1,90.8% (active)
12,O=C(C1=Cc2ccccc2OC1)N1CCN(c2cccc(Cl)c2)CC1,57.8% (inactive)
13,Oc1c(Cl)ccc2cccnc12,92.5% (active)
14,COc1ccc2c(Cc3cc(Cl)ccc3O)cncc2c1O,40% (inactive)
15,CCCCCCCCCCCC1=NCC(C)N1 (stereo not drawn),44.4% (inactive)
16,c1ccc2c(B(c3cccc4ccccc34)c3cccc4ccccc34)cccc2c1,98.7% (active)
17,CC(CCOP(=O)(O)OCCC(C)CC(C)(C)C)CC(C)(C)C (stereo not drawn),51% (inactive)
18,CC(C)(C)C(=O)CC(=O)C(F)(F)C(F)(F)C(F)(F)F.[Ag],89.6% (active)
19,Cc1ccc(S(=O)(=O)Nn2c(S)c(C#N)c(-c3ccc([N+](=O)[O-])cc3)c(C#N)c2=O)cc1,29.8% (inactive)
20,COC1=C(/C(=N/Nc2ccc([N+](=O)[O-])cc2[N+](=O)[O-])c2ccccc2)COC1=O,4.15% (inactive)

# Experiment: NCI Yeast Anticancer Drug Screen. Data for the bub3 strain (AID 167)
# Conditions: S. cerevisiae bub3 mutant strain, at 5.0 µM (retest, dose inferred, filed as 0.5), hits give high values
# In short: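 Steps: expose the mutant yeast strain to compound; grow alongside vehicle-treated cultures; measure growth; express inhibition against the vehicle cultures.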
row,SMILES,growth inhibition
1,CC(=O)OC1=CC2=CCC3C(CCC4(C)C(C(C)=O)CCC34)C2(C)CC1 (stereo not drawn),-11% (inactive)
2,CCCC/C=C1/CCC(CN(C)C)C1=O (stereo not drawn),14% (inactive)
3,CCN1CCC(O)(/C=C/c2ccccc2C)C(C(=O)/C=C/c2ccccc2C)C1 (stereo not drawn),8% (inactive)
4,Cc1c(Cl)ccc2c(C(O)CNCc3ccccc3)cc(-c3ccc(Cl)cc3)nc12 (stereo not drawn),26% (inactive)
5,COc1ccc(C2CC(c3c(O)ccc4ccccc34)=NN2)cc1OC (stereo not drawn),8% (inactive)
6,O=c1[nH]c2c([N+](=O)[O-])cc(Cl)cc2nc1/C=C(\O)c1ccco1,4% (inactive)
7,NC1c2ccccc2-c2ccc([N+](=O)[O-])cc21 (stereo not drawn),1% (inactive)
8,CN(C(=O)c1ccccc1)C1(COC(=O)c2ccccc2)CCCCC1,21% (inactive)
9,CCOC(=O)Nc1cc2c(cc1Br)-c1ccccc1C2O (stereo not drawn),68% (inactive)
10,O=C(/C=C(/Nc1ccccc1)C(=O)c1ccccc1)c1ccccc1,13% (inactive)
11,Nc1ccc2[nH]c3ccccc3c2c1,-1% (inactive)
12,Clc1ccc([I+]c2cccs2)cc1,66% (inactive)
13,CCCCCCC(C)S(=O)(=O)c1ccc(C)cc1 (stereo not drawn),0% (inactive)
14,COC(=O)/C(=C/C=C(c1ccccc1)c1ccccc1)N(C(C)=O)C(C)=O,-1% (inactive)
15,Oc1ccc(Cc2cccc(Br)c2)c(O)c1,-3% (inactive)
16,O=C(NNc1nc(-c2ccccc2)cs1)C(F)(F)F,97% (active)
17,Nc1nc(-c2ccc(Cl)cc2)cs1,-29% (inactive)
18,Cc1cc(C)nc(CCSS(=O)(=O)O)c1,-1% (inactive)
19,CC1(C)OC2C(COC(c3ccccc3)(c3ccccc3)c3ccccc3)OC(n3cnc4c(N)ncnc43)C2O1 (stereo not drawn),-2% (inactive)

row,SMILES,growth inhibition
1,Oc1ccc(N=Nc2ccccc2)c(O)c1.Oc1ccc(N=Nc2ccccc2)c(O)c1.[Cu],15% (inactive)
2,COC(=O)/C=N/O,-19% (inactive)
3,C=CCCCCO/N=C/c1c2c(O)c3c(O)c(C)c4c(c3c1O)C(=O)C(C)(O/C=C/C(OC)C(C)C(OC(C)=O)C(C)C(O)C(C)C(O)C(C)/C=C/C=C(\C)C(=O)N2)O4 (stereo not drawn),49% (inactive)
4,O=C(N/C(=C\c1ccc2c(c1)OCO2)c1nc2ccccc2s1)c1ccccc1,19% (inactive)
5,C=C1C[C@H](O)[C@H]2C(C[Se]c3ccccc3)C(=O)O[C@@H]2[C@H]2[C@H](C)C(O)C[C@@H]12 (stereo partly drawn),-5% (inactive)
6,CC1=C(C(=O)Nc2ccccc2C)C(c2ccccc2F)C(C(=O)Nc2ccccc2C)=C(C)N1,1% (inactive)
7,COC(=O)CCC(NC(=S)N/N=C(\C)c1cnc2ccccc2n1)C(=O)OC (stereo not drawn),12% (inactive)
8,CC(=O)Oc1c2c(c(OC(C)=O)c3c1n(C(C)=O)c1ccccc1n3C(C)=O)n(C(C)=O)c1ccccc1n2C(C)=O,44% (inactive)
9,CCOc1c(N=Nc2ccc(Cl)cc2)c(-c2ccccc2)nn1C(N)=S,1% (inactive)
10,CC(=O)N(C1=CC(=O)c2ccccc2C1=O)c1ccc(Cl)cc1,89% (active)
11,O=C(C1=Cc2ccccc2OC1)N1CCN(c2cccc(Cl)c2)CC1,10% (inactive)
12,Oc1c(Cl)ccc2cccnc12,99% (active)
13,COc1ccc2c(Cc3cc(Cl)ccc3O)cncc2c1O,-2% (inactive)
14,CCCCCCCCCCCC1=NCC(C)N1 (stereo not drawn),0% (inactive)
15,c1ccc2c(B(c3cccc4ccccc34)c3cccc4ccccc34)cccc2c1,-4% (inactive)
16,CC(CCOP(=O)(O)OCCC(C)CC(C)(C)C)CC(C)(C)C (stereo not drawn),-19% (inactive)
17,CC(C)(C)C(=O)CC(=O)C(F)(F)C(F)(F)C(F)(F)F.[Ag],98% (active)
18,Cc1ccc(S(=O)(=O)Nn2c(S)c(C#N)c(-c3ccc([N+](=O)[O-])cc3)c(C#N)c2=O)cc1,45% (inactive)
19,COC1=C(/C(=N/Nc2ccc([N+](=O)[O-])cc2[N+](=O)[O-])c2ccccc2)COC1=O,3% (inactive)
